Results: PubChem BioAssay AID1159580 (chemical genetic matrix, 2015)
“And” between values parts separate entries of the source, which are not always exact repeats. Equal values may be shown once. Out of some 5,500 compounds screened, about 2,000 (36%) were called active. Inconclusive results (about 18%) are left out. Rule as the data show it: active = normalized growth mostly below about 0.91 (no sharp cut-off); inconclusive = no clear call, values can overlap the other calls; inactive = mostly above about 0.92. The list shows a part of the results.

Assay: chemical genetic growth profiling, strain panel (AID 1159580);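 also: tested at 20 µM; growth read once vehicle control cultures reached saturation at 30 °C; 1 = growth at the plate median or of vehicle wells; lower values mean less growth of the strain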
Settings: S. cerevisiae deletion strains, growth OD
[1] = locus YAL013W, strain DEP1, active compounds read low
[2] = locus YAL040C, strain CLN3, active compounds read low
[3] = locus YCL061C, strain MRC1 (second series), active compounds read low
[4] = locus YDR150W, strain NUM1, active compounds read low
[5] = locus YDR363W, strain ESC2, active compounds read low
[6] = locus YER002W, strain NOP16, active compounds read low
[7] = locus YGR078C, strain PAC10, active compounds read low
[8] = locus YJR075W, strain HOC1, active compounds read low
[9] = locus YNL175C, strain NOP13, active compounds read low
[10] = locus YNL197C, strain WHI3, active compounds read low
[11] = locus YNL224C, strain SQS1, active compounds read low
[12] = locus YNL322C, strain KRE1, active compounds read low
[13] = locus YOR083W, strain WHI5 (second series), active compounds read low
[14] = locus YPL241C, strain CIN2, active compounds read low
[15] = locus YPL055C, strain LGE1, active compounds read low

Measured: normalized growth

CNC[C@H](O)c1ccc(O)c(O)c1
inactive: [1] 1.01 | [2] 1.04 | [3] 1 | [4] 1 | [5] 0.993 | [6] 1.01 | [7] 1.02 | [8] 1 | [9] 1.01 | [10] 1.01 | [11] 1.01 | [12] 0.997 | [13] 1.02 | [14] 1

CC(C)NC[C@H](O)c1ccc(O)c(O)c1
inactive: [1] 1.01 | [2] 0.998 | [3] 1 | [4] 0.99 | [5] 1 | [6] 1 | [7] 1.01 | [9] 1.02 | [10] 1.01 | [11] 1.01 | [13] 1 | [15] 0.97

NCC(O)c1ccc(O)c(O)c1 (configuration not stated)
inactive: [2] 1.01 and 1.02 | [3] 0.998 | [5] 0.991 | [6] 1.02 and 0.999 | [7] 1 | [8] 1.02 | locus YMR263W, strain SAP30, active compounds read low 1.01 | locus YMR307W, strain GAS1, active compounds read low 1.02 | locus YNL153C, strain GIM3, active compounds read low 1.01 | [9] 0.999 and 1.01 | [10] 0.995 and 1.01 | [11] 0.987 and 0.982 | [12] 0.997 and 1.02 | [13] 0.98 and 0.991 | [15] 1 | [14] 1.01
